Test results from PubChem BioAssay AID1159580 (chemical genetic matrix, 2015).
Among all 5,500 compounds or so, about 2,000 (36%) were called active. Inconclusive results (about 18%) are left out. Cut-off read from the data, not from the text of the source: active = normalized growth mostly below about 0.91 (no sharp cut-off); inconclusive = no clear call, values can overlap the other calls; inactive = mostly above about 0.92. Some of the results follow.

Test: chemical genetic growth profiling, strain panel (AID 1159580);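 note: tested at 20 µM; growth read once vehicle control cultures reached saturation at 30 °C; 1 = growth at the plate median or of vehicle wells; lower values mean less growth of the strain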
Settings: growth OD

Measured: normalized growth

CC1=CC(=O)C(C(C)C)=CC1=O
active: S. cerevisiae deletion strains, locus YKR001C, strain vps1, active compounds read low 0.727 | S. cerevisiae deletion strains, locus YKR026C, strain gcn3, active compounds read low 0.903 | S. cerevisiae deletion strains, locus YLL026W, active compounds read low 0.838 | S. cerevisiae deletion strains, locus YLR027C, strain aat2, active compounds read low 0.638 | S. cerevisiae deletion strains, locus YLR221C, strain rsa3, active compounds read low 0.355 | S. cerevisiae deletion strains, locus YLR258W, strain gsy2, active compounds read low 0.902 | S. cerevisiae deletion strains, locus YLR262C, strain YPT6 (second series), active compounds read low 0.724 | S. cerevisiae deletion strains, locus YLR268W, strain sec22, active compounds read low 0.764 | S. cerevisiae deletion strains, locus YLR320W, strain mms22, active compounds read low 0.721 | S. cerevisiae deletion strains, locus YLR330W, strain CHS5, active compounds read low 0.648 | S. cerevisiae deletion strains, locus YLR342W, strain FKS1 (second series), active compounds read low 0.749 | S. cerevisiae deletion strains, locus YLR357W, strain rsc2, active compounds read low 0.632 | S. cerevisiae deletion strains, locus YLR371W, strain rom2, active compounds read low 0.715 | S. cerevisiae deletion strains, locus YLR418C, strain cdc73, active compounds read low 0.54 | S. cerevisiae deletion strains, locus YML032C, strain rad52, active compounds read low 0.89 | S. cerevisiae deletion strains, locus YML120C, strain ndi1, active compounds read low 0.13 | S. cerevisiae deletion strains, locus YMR058W, strain fet3, active compounds read low 0.759 | S. cerevisiae deletion strains, locus YMR125W, strain sto1, active compounds read low 0.397 | S. cerevisiae deletion strains, locus YMR129W, active compounds read low 0.839 | S. cerevisiae deletion strains, locus YMR205C, strain PFK2, active compounds read low 0.868 | S. cerevisiae deletion strains, locus YMR223W, strain ubp8, active compounds read low 0.847 | S. cerevisiae deletion strains, locus YMR307W, strain GAS1, active compounds read low 0.49 | S. cerevisiae deletion strains, locus YNL071W, strain lat1, active compounds read low 0.274 | S. cerevisiae deletion strains, locus YNL233W, strain BNI4, active compounds read low 0.657 | S. cerevisiae deletion strains, locus YNL248C, strain rpa49, active compounds read low 0.409 | S. cerevisiae deletion strains, locus YNL271C, strain bni1, active compounds read low 0.917 | S. cerevisiae deletion strains, locus YNL298W, strain CLA4, active compounds read low 0.899 | S. cerevisiae deletion strains, locus YNL307C, strain MCK1, active compounds read low 0.589 | S. cerevisiae deletion strains, locus YNL322C, strain KRE1 (second series), active compounds read low 0.876 | S. cerevisiae deletion strains, locus YOL147C, strain pex11, active compounds read low 0.872 | S. cerevisiae deletion strains, locus YOR001W, strain rrp6, active compounds read low 0.664 | S. cerevisiae deletion strains, locus YOR106W, strain vam3, active compounds read low 0.72 | S. cerevisiae deletion strains, locus YOR144C, strain elg1, active compounds read low 0.916 | S. cerevisiae deletion strains, locus YOR184W, strain ser1, active compounds read low 0.686 | S. cerevisiae deletion strains, locus YOR290C, strain snf2, active compounds read low 0.844 | S. cerevisiae deletion strains, locus YPL051W, strain arl3, active compounds read low 0.886 | S. cerevisiae deletion strains, locus YPL240C, strain hsp82, active compounds read low 0.837 | S. cerevisiae deletion strains, locus YPL241C, strain CIN2, active compounds read low 0.925 | S. cerevisiae deletion strains, locus YPR163C, strain tif3, active compounds read low 0.725 | S. cerevisiae deletion strains, locus YPR167C, strain met16, active compounds read low 0.916 | S. cerevisiae deletion strains, strain wtn01, active compounds read low 0.797 | S. cerevisiae strains, strain wild type, active compounds read low 0.579
inactive: S. cerevisiae deletion strains, locus YJR066W, strain TOR1, active compounds read low 0.903 | S. cerevisiae deletion strains, locus YKL009W, strain mrt4, active compounds read low 0.936 | S. cerevisiae deletion strains, locus YKL068W, active compounds read low 0.961 | S. cerevisiae deletion strains, locus YKL085W, strain MDH1 (second series), active compounds read low 0.965 | S. cerevisiae deletion strains, locus YKL085W, strain MDH1, active compounds read low 0.965 | S. cerevisiae deletion strains, locus YKL160W, strain elf1, active compounds read low 0.951 | S. cerevisiae deletion strains, locus YKL190W, strain CNB1, active compounds read low 0.946 | S. cerevisiae deletion strains, locus YKR091W, strain srl3, active compounds read low 0.999 | S. cerevisiae deletion strains, locus YLL001W, strain dnm1, active compounds read low 1.01 | S. cerevisiae deletion strains, locus YLL041C, strain sdh2, active compounds read low 0.95 | S. cerevisiae deletion strains, locus YLR039C, strain RIC1, active compounds read low 0.691 | S. cerevisiae deletion strains, locus YLR058C, strain SHM2, active compounds read low 0.946 | S. cerevisiae deletion strains, locus YLR102C, strain apc9, active compounds read low 0.95 | S. cerevisiae deletion strains, locus YLR113W, strain HOG1, active compounds read low 0.986 | S. cerevisiae deletion strains, locus YLR262C, strain YPT6, active compounds read low 0.643 | S. cerevisiae deletion strains, locus YLR342W, strain FKS1, active compounds read low 1.01 | S. cerevisiae deletion strains, locus YLR370C, strain arc18, active compounds read low 1.01 | S. cerevisiae deletion strains, locus YLR384C, strain iki3, active compounds read low 0.987 | S. cerevisiae deletion strains, locus YML016C, strain PPZ1, active compounds read low 0.978 | S. cerevisiae deletion strains, locus YML124C, strain tub3, active compounds read low 0.943 | S. cerevisiae deletion strains, locus YMR078C, strain ctf18, active compounds read low 0.912 | S. cerevisiae deletion strains, locus YMR231W, strain pep5, active compounds read low 1.01 | S. cerevisiae deletion strains, locus YNL067W, strain RPL9B, active compounds read low 0.925 | S. cerevisiae deletion strains, locus YNL183C, strain NPR1, active compounds read low 0.892 | S. cerevisiae deletion strains, locus YNL209W, strain ssb2, active compounds read low 1 | S. cerevisiae deletion strains, locus YNL250W, strain rad50, active compounds read low 0.972 | S. cerevisiae deletion strains, locus YNR049C, strain mso1, active compounds read low 0.986 | S. cerevisiae deletion strains, locus YNR052C, strain pop2, active compounds read low 0.922 | S. cerevisiae deletion strains, locus YOL012C, strain htz1 0.626 | S. cerevisiae deletion strains, locus YOR061W, strain CKA2, active compounds read low 0.98 | S. cerevisiae deletion strains, locus YOR069W, strain VPS5, active compounds read low 0.961 | S. cerevisiae deletion strains, locus YOR070C, strain gyp1, active compounds read low 0.976 | S. cerevisiae deletion strains, locus YOR080W, strain dia2, active compounds read low 0.999 | S. cerevisiae deletion strains, locus YOR083W, strain WHI5, active compounds read low 0.904 | S. cerevisiae deletion strains, locus YOR136W, strain idh2, active compounds read low 0.924 | S. cerevisiae deletion strains, locus YOR231W, strain MKK1, active compounds read low 0.967 | S. cerevisiae deletion strains, locus YOR265W, strain rbl2, active compounds read low 0.997 | S. cerevisiae deletion strains, locus YOR270C, strain vph1, active compounds read low 0.777 | S. cerevisiae deletion strains, locus YOR316C, strain cot1, active compounds read low 0.949 | S. cerevisiae deletion strains, locus YPL078C, strain atp4, active compounds read low 0.912 | S. cerevisiae deletion strains, locus YPL106C, strain sse1, active compounds read low 0.923 | S. cerevisiae deletion strains, locus YPL256C, strain CLN2, active compounds read low 0.964 | S. cerevisiae deletion strains, locus YPR119W, strain clb2, active compounds read low 0.938 | S. cerevisiae deletion strains, locus YPR141C, strain kar3, active compounds read low 0.941
